Reference: PubChem BioAssay AID493203 (National Center for Advancing Translational Sciences (NCATS), 2011)
Inconclusive results are not listed. Entries that show only a call come without a potency. The source made the active and inactive calls. The call rests on the fitted dose curve; in most records, active means well fitted activation curve with a large enough effect; inconclusive means small, poorly fitted or top-dose-only effect; inactive means flat fitted curve, though single readings scatter.

Assay: qHTS Assay for NPC1 Promoter Activators: Initial hit validation from the primary screen
Conditions: Huh7 NPC1 promoter-luciferase reporter, luminescence, 24 h; series mostly up to 46.1 µM
Source text: NIH Chemical Genomics Center [NCGC] NIH Molecular Libraries Probe Production centers Network [MLPCN] MLPCN Grant: MH089375-01A1 Assay Submitter (PI): Yiannis A. Ioannou NCGC Assay Overview: Niemann Pick Type C (NPC) is a rare neurodegenerative lipidosis that is characterized by lipid storage in the endosomal/lysosomal system. Treatment modalities for this devastating disease are currently non-existent due to the severe obstacles associated with accessing the central nervous system with proteins or genes. The majority of mutations causing NPC disease are missense mutations that are distributed throughout the length of the NPC1 protein, with the most prevalent being the I1061T allele. Although NPC1 mutant proteins may be functional, they are typically trapped in the ER due to misfolding. […] We have developed and optimized a cell based luciferase reporter assay in 1536 well format for the identification of up-regulators of the mutant NPC1 promoter. This assay presents data on the validation of hits from the primary screen.
The NPC1 promoter is cloned in front of the luciferase reporter gene, therefore NPC promoter activation results in luciferase expression. Frozen stock of the NPC1 promoter transfected Huh7 cells were obtained from the laboratory of Dr. Yiannis Ioannou (The Mount Sinai School of Medicine, New York, NY). Cells were propagated and maintained at NCGC in medium containing RPMI-1640 supplemented with 10% FBS, 2mM L-glutamine, and 50ug/ml penicillin/streptomycin. Cells were harvested in and plated for assays in OP-MEM I reduced-serum medium supplemented with 10% FBS. The Amplite luciferase reporter gene assay kit was purchased from ABD Bioquest and prepared/stored according to manufacturers recommendations. qHTS Assay Setup: 1. Dispensed 5ul of Huh7 cells stably expressing NPC1-luciferase at a density of 1500 cells per well 1536-well plates. 2. Incubate cells at 37C, 5% CO2, and 95% humidity for 2 hours. 3. Transferred 23nl per well of compound in DMSO solution. 4. Incubated at 37C, 5% CO2, and 95% humidity for 24 hours. 5. Dispensed 3ul per well of Amplite reagent(ABD Bioquest) per well. 6. Incubate at ambient for 10 minutes. 7. Read using the luminescence protocol on the ViewLux plate reader (Perkin Elmer).
Potency means the concentration at half of the fitted maximal effect.

Row | Structure (SMILES) | Potency
1 | Cc1ccc(NC(=O)NC(=O)c2ccccc2)cc1F | 0.499 µM (active)
2 | O=S(=O)(c1cccs1)N1CCN(c2ncccn2)CC1 | inactive
3 | O=C(NCCc1c[nH]c2ccccc12)C(=O)NCC(c1ccco1)N1CCN(c2ccccc2F)CC1 (stereo not given) | inactive
4 | O=C(CCCOc1ccc(Cl)cc1)N1CCCCC1 | 25 µM (active)
5 | CC1=C(C(=O)OC2CCCC(C)C2)C(c2ccccc2)NC(=O)N1 (stereo not given) | inactive
6 | CNC(=O)Cn1nc(C)c2ccccc2c1=O | inactive
7 | CCCCCCC(=O)Nc1ccc(C(=O)N/N=C/c2cccnc2)cc1 | inactive
8 | CCC(C)(C)NC(=O)C(c1ccc(OC)cc1)N(Cc1cccs1)C(=O)CCC(=O)Nc1cc(C)on1 (stereo not given) | inactive
9 | O=C(NCCSCc1c(F)cccc1Cl)c1ccc(CN2CCOCC2)cc1 | inactive
10 | S=C1NCN(CCc2ccccc2)CN1Cc1ccccc1 | inactive
11 | COc1ccc(C2(CNC(=O)/C=C/c3ccco3)CCCC2)cc1OC | inactive
12 | C=CCn1c(C)nnc1SCC(=O)Nc1nccs1 | inactive
13 | Cc1nn(CCCC(=O)NCc2ccc(F)cc2)c(C)c1[N+](=O)[O-] | inactive
14 | Cc1[nH]n(-c2cccc3ccccc23)c(=O)c1/C=N/c1sc2c(c1C#N)CCC2 | inactive
15 | Cc1ccc(C#N)c(SCC(=O)Nc2nccs2)n1 | 1.12 µM (active)
16 | COc1ccc(/C=C\C(=O)c2c(O)ccc3c(C)cc(=O)oc23)cc1OC | inactive
17 | COCCNC(=O)C1CCC(CNS(=O)(=O)c2ccc(F)cc2)CC1 (stereo not given) | inactive
18 | NC(=O)C(=O)NN=C1C2CC3CC(C2)CC1C3 | inactive
19 | Cc1ccc(C(=O)NCc2ccc3c(c2)OCO3)cc1C | 31.5 µM (active)
20 | CC1CN(C(=O)c2ccncc2)CC(C)O1 (stereo not given) | inactive

Row | Structure (SMILES) | Potency
21 | O=C(O)CSc1nnc(-c2ccncc2)n1CCc1ccccc1 | inactive
22 | CCOC(=O)c1ccc(-c2nnc(-c3ccc(Cl)cc3Cl)o2)cc1 | 2.5 µM (active)
23 | CC(=O)Nc1ccc(-c2csc(Nc3ncccn3)n2)cc1 | 0.499 µM (active)
24 | CN(C)/C=N/c1c(C#N)cnn1-c1nc2ccccc2s1 | inactive
25 | CCN(Cc1nc2cc(Cl)ccc2c(=O)[nH]1)C(=O)C1CC(=O)N(c2cccc3ccccc23)C1 (stereo not given) | inactive
26 | CCOC(=O)c1cc2sccc2n1CC(=O)N1CCCc2ccccc21 | inactive
27 | Cc1ccccc1NC(=O)Cc1nc(COC(=O)CC(C)c2ccccc2)cs1 (stereo not given) | inactive
28 | CCN(CC)S(=O)(=O)c1ccc(NCc2ccccn2)nc1 | inactive
29 | COCCn1c(SCc2ccc(C(=O)OC)o2)nc2cc(Cl)ccc2c1=O | inactive
30 | CCCCn1c(Nc2ccc(OC)cc2)nc2ccccc21 | inactive
31 | CCN(CC(=O)N(CC(C)C)c1c(N)n(CC(C)C)c(=O)[nH]c1=O)Cc1nc2ccccc2c(=O)[nH]1 | inactive
32 | Cc1ccc(C(=O)Nc2ccc(N3CCN(C)CC3)nc2)cc1 | 31.5 µM (active)
33 | O=C(CSc1nnc(-c2ccccn2)o1)Nc1ccccc1F | 1.12 µM (active)
34 | O=C(C1COc2ccccc2O1)N1CCN(S(=O)(=O)c2ccccc2)CC1 (stereo not given) | inactive
35 | COc1ccc(NC(=O)CSc2ccc([N+](=O)[O-])cc2)cc1S(=O)(=O)N1CCOCC1 | inactive
36 | O=C(C[N+]1(CC#Cc2ccccc2)CCCCC1)c1ccccc1 | inactive
37 | CN(C)C(CNC(=O)CNC(=O)c1ccc2ccccc2c1)c1ccccc1 (stereo not given) | inactive
38 | COc1ccccc1CNC(=O)COc1ccc(C)cc1 | inactive
39 | COc1ccc(-n2c(N)c(C(=O)NCc3ccco3)sc2=S)cc1 | inactive
40 | O=C(Nc1nc2ccc(F)cc2s1)c1ccc(N2CCCC2=O)cc1 | 0.141 µM (active)
